The structures appear in SMILES notation. Calls of active or inactive are those of the source. Rule for the calls: active = hit-call score of the fitted dose curve at least 0.9, where 1 is the maximum; inactive = score below 0.9.

A word on the AC50: it is the concentration giving half of the maximal activity seen.

Holding throughout (details): mRNA level, 48 h; actives raise or lower the signal
Read-out in test [1]: Bcl-2 (BID) gene, BID (gene 637)
Briefly: LTEA_HepaRG_BID: Life Technologies and Expression Analysis (LTEA) Assay for Bcl-2 (BID) gene using HepaRG (AID 2283476). In outline: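 Duplicate 48 h treatments of HepaRG cells in serum-free induction medium spanned 100 uM downward in half-log steps, 0.5% DMSO. Transcript change quantified by qRT-PCR against three housekeeping genes, fitted up or down versus DMSO.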

Read-out in test [2]: Caspase-3 (Homo sapiens) (UniProt P42574)
Description: LTEA_HepaRG_CASP3: Life Technologies and Expression Analysis (LTEA) Assay for cysteine-aspartic acid protease (CASP3) using HepaRG (AID 2283477). A digest of the protocol:
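Read-out is CASP3 mRNA level by TaqMan qRT-PCR in human HepaRG cells after 48 h chemical exposure. Eight half-log concentrations topping at 100 uM were tested in 0.5% DMSO; gain or loss was fitted relative to DMSO.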

Read-out in test [3]: Cytochrome P450 (CYP24A1), CYP24A1 (gene 1591)
Description: LTEA_HepaRG_CYP24A1: Life Technologies and Expression Analysis (LTEA) Assay for Cytochrome P450 (CYP24A1) using HepaRG (AID 2283478). In outline: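 HepaRG, 48 h chemical exposure, 8-pt half-log CRC from 100 uM, 0.5% DMSO vehicle, duplicates. Endpoint: CYP24A1 mRNA by Fluidigm TaqMan qRT-PCR, normalized ACTB/GAPDH/POLR2A; gain/loss fit vs DMSO.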

Read-out in test [4]: Cytochrome P450 (CYP1A2), CYP1A2 (gene 1544)
Briefly: LTEA_HepaRG_CYP1A2: Life Technologies and Expression Analysis (LTEA) Assay for Cytochrome P450 (CYP1A2) using HepaRG (AID 2283479). A digest of the protocol:
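CYP1A2 transcript induction or loss, quantified by Fluidigm qRT-PCR against three housekeeping genes, was fitted bidirectionally against 0.5% DMSO controls. Human HepaRG cells received eight half-log concentrations from 100 uM over 48 h.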

Read-out in test [5]: cysteine-aspartic acid protease (CASP8), CASP8 (gene 841)
Briefly: LTEA_HepaRG_CASP8: Life Technologies and Expression Analysis (LTEA) Assay for cysteine-aspartic acid protease (CASP8) using HepaRG (AID 2283480). A digest of the protocol:
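Concentration-response in duplicate up to 100 uM (half-log steps, 0.5% DMSO) on differentiated HepaRG cultures for 48 h. Expression change of CASP8 mRNA is determined by TaqMan qRT-PCR with housekeeping-gene normalization.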

Read-out in test [6]: Cytochrome P450 (CYP2B6), CYP2B6 (gene 1555)
Description: LTEA_HepaRG_CYP2B6: Life Technologies and Expression Analysis (LTEA) Assay for Cytochrome P450 (CYP2B6) using HepaRG (AID 2283481). In outline:
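HepaRG cells plated 48 h, switched to serum-free induction medium, then dosed 48 h (8 points, half-log from 100 uM, 0.5% DMSO). RNA isolated; CYP2B6 expression measured by qRT-PCR; gain or loss fitted relative to DMSO.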

Read-out in test [7]: Cytochrome P450 2C19 (Homo sapiens) (UniProt P33261)
Briefly: LTEA_HepaRG_CYP2C19: Life Technologies and Expression Analysis (LTEA) Assay for CYP2C19 using HepaRG (AID 2283482). A digest of the protocol: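 Transcript levels of CYP2C19 were quantified by qRT-PCR after HepaRG cells were treated for 48 hours with test chemicals up to 100 uM (eight half-log concentrations, 0.5% DMSO vehicle). Gain or loss of signal was fitted relative to DMSO.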

Read-out in test [8]: CYP2C8 (gene 1558)
Briefly: LTEA_HepaRG_CYP2C8: Life Technologies and Expression Analysis (LTEA) Assay for CYP2C8 using HepaRG (AID 2283483). In outline: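 This is a transcriptional endpoint in HepaRG cultures: 48 h exposure, highest concentration 100 uM. CYP2C8 mRNA is quantified by TaqMan qRT-PCR.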

Read-out in test [9]: CYP2C9 (gene 1559)
Description: LTEA_HepaRG_CYP2C9: Life Technologies and Expression Analysis (LTEA) Assay for CYP2C9 using HepaRG (AID 2283484). In outline: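 Eight-point concentration-response (highest 100 uM, half-log dilutions) in HepaRG cells for 48 h; CYP2C9 expression by qRT-PCR normalized to ACTB, GAPDH, POLR2A. Bidirectional fit, DMSO baseline.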

Read-out in test [10]: CYP2E1 (gene 1571)
Description: LTEA_HepaRG_CYP2E1: Life Technologies and Expression Analysis (LTEA) Assay for CYP2E1 using HepaRG (AID 2283485). In outline: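 CYP2E1 transcript measured by Fluidigm qRT-PCR against three housekeeping genes in human HepaRG cells treated 48 h (top 100 uM, half-log steps, 0.5% DMSO vehicle). Gain or loss fitted relative to DMSO baseline.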

Read-out in test [11]: CYP4A11 (gene 1579)
Description: LTEA_HepaRG_CYP4A11: Life Technologies and Expression Analysis (LTEA) Assay for CYP4A11 using HepaRG (AID 2283486). A digest of the protocol: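 HepaRG, 48 h chem exposure, 8 conc (100 uM top, half-log), 0.5% DMSO vehicle; qRT-PCR readout, housekeeping-gene normalized; bidirectional curve fit vs DMSO baseline.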

Read-out in test [12]: Cytochrome P450 3A4 (Homo sapiens) (UniProt P08684)
Briefly: LTEA_HepaRG_CYP3A4: Life Technologies and Expression Analysis (LTEA) Assay for CYP3A4 using HepaRG (AID 2283487). A digest of the protocol:
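In a human hepatic line (HepaRG), duplicate wells were treated 48 h with up to 100 uM chemical in half-log dilutions. Endpoint: CYP3A4 mRNA induction or loss relative to 0.5% DMSO vehicle, by qRT-PCR.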

Read-out in test [13]: Pro-epidermal growth factor (Homo sapiens) (UniProt P01133)
Briefly: LTEA_HepaRG_EGF: Life Technologies and Expression Analysis (LTEA) Assay for Epidermal growth factor (EGF) using HepaRG (AID 2283489). In outline:
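HepaRG, 48 h dosing, 100 uM top, half-log x8, 0.5% DMSO. Readout: TaqMan qRT-PCR (Fluidigm array), housekeeping-normalized. Gain or loss of signal fit vs DMSO.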

Read-out in test [14]: Early growth response protein 1 (EGR1) transcription factor, EGR1 (gene 1958)
Description: LTEA_HepaRG_EGR1: Life Technologies and Expression Analysis (LTEA) Assay for Early growth response protein 1 (EGR1) transcription factor using HepaRG (AID 2283490). A digest of the protocol:
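EGR1 expression change in human HepaRG after 48 h chemical exposure, assessed by housekeeping-normalized qRT-PCR; concentration-response up to 100 uM, fitted in both directions against DMSO controls.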

Read-out in test [15]: Ezrin (EZR), EZR (gene 7430)
Briefly: LTEA_HepaRG_EZR: Life Technologies and Expression Analysis (LTEA) Assay for Ezrin (EZR) using HepaRG (AID 2283491). A digest of the protocol: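 Gain or loss of EZR mRNA is scored relative to 0.5% DMSO in human HepaRG cultures treated 48 h with test chemicals in duplicate, eight half-log concentrations from 100 uM.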

Read-out in test [16]: Cytochrome P450 3A7 (Homo sapiens) (UniProt P24462)
Briefly: LTEA_HepaRG_CYP3A7: Life Technologies and Expression Analysis (LTEA) Assay for CYP3A7 using HepaRG (AID 2283492). In outline: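 Human HepaRG liver cells, 48 h post-plating, switched to serum-free induction medium and exposed in duplicate for 48 h. Dosing: 100 uM top, half-log dilutions, 8 points, 0.5% DMSO vehicle. Read-out: CYP3A7 mRNA, gain or loss fitted against DMSO baseline.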

Read-out in test [17]: CYP3A5 (gene 1577)
Briefly: LTEA_HepaRG_CYP3A5: Life Technologies and Expression Analysis (LTEA) Assay for CYP3A5 using HepaRG (AID 2283493). A digest of the protocol: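 mRNA levels were quantified by qRT-PCR on Fluidigm arrays and normalized to three housekeeping genes. Differentiated HepaRG cells received 48 h exposure (top 100 uM, half-log steps, 0.5% DMSO vehicle, duplicate); bidirectional fitting versus DMSO.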

Read-out in test [18]: Fatty Acid-Binding Protein 1 (FABP1), FABP1 (gene 2168)
Description: LTEA_HepaRG_FABP1: Life Technologies and Expression Analysis (LTEA) Assay for Fatty Acid-Binding Protein 1 (FABP1) using HepaRG (AID 2283494). In outline:
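Values reflect bidirectional concentration-response fitting of FABP1 mRNA change against 0.5% DMSO controls. Human HepaRG cultures received eight half-log doses (top 100 uM) for 48 h; expression quantified by TaqMan qRT-PCR with housekeeping-gene normalization.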

Read-out in test [19]: Cytochrome P450 4A22 (Homo sapiens) (UniProt Q5TCH4)
Description: LTEA_HepaRG_CYP4A22: Life Technologies and Expression Analysis (LTEA) Assay for Cytochrome P450 4A22 (CYP4A22) using HepaRG (AID 2283495). In outline: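 Readout is CYP4A22 transcript induction or loss, quantified by qRT-PCR and normalized to ACTB, GAPDH and POLR2A. Human HepaRG cells receive test chemicals for 48 h at eight half-log concentrations from 100 uM in 0.5% DMSO.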

Cytochrome P450 2C19 (Homo sapiens), sequence (P33261 whole entry, looked up): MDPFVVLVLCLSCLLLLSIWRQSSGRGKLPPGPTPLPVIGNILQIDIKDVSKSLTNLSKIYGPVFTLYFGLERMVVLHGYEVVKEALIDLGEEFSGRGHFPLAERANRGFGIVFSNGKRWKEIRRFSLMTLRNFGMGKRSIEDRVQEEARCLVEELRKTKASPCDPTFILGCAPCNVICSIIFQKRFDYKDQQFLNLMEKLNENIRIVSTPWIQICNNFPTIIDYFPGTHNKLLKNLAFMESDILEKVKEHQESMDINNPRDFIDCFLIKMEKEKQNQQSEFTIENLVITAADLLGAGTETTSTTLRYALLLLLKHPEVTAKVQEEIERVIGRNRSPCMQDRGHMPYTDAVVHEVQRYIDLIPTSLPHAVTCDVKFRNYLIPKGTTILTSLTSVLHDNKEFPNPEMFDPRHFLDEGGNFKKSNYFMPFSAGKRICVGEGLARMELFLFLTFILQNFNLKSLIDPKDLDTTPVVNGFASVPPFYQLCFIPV
Cytochrome P450 3A4 (Homo sapiens), sequence (P08684 whole entry, looked up): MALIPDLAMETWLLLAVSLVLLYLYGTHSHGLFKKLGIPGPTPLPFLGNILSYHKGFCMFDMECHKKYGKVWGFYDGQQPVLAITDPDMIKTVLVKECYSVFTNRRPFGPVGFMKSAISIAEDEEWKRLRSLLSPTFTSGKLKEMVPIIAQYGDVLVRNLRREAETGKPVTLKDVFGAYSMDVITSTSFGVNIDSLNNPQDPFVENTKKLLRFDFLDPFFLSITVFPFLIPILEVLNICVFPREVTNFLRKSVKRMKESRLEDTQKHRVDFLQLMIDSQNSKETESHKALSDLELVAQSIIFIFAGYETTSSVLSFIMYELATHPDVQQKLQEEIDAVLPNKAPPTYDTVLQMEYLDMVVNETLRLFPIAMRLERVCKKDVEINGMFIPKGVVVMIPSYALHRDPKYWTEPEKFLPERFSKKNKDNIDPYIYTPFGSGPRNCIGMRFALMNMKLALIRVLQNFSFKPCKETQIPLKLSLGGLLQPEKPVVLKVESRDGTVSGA
Caspase-3 (Homo sapiens), sequence (P42574 whole entry, looked up): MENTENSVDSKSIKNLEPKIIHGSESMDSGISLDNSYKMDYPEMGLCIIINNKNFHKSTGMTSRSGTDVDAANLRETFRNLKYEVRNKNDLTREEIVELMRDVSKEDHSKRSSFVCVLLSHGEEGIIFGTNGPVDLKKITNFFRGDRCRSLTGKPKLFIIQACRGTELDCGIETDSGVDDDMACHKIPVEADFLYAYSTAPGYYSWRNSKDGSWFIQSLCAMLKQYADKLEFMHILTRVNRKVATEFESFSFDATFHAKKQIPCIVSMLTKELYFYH
Cytochrome P450 3A7 (Homo sapiens), sequence (P24462 whole entry, looked up): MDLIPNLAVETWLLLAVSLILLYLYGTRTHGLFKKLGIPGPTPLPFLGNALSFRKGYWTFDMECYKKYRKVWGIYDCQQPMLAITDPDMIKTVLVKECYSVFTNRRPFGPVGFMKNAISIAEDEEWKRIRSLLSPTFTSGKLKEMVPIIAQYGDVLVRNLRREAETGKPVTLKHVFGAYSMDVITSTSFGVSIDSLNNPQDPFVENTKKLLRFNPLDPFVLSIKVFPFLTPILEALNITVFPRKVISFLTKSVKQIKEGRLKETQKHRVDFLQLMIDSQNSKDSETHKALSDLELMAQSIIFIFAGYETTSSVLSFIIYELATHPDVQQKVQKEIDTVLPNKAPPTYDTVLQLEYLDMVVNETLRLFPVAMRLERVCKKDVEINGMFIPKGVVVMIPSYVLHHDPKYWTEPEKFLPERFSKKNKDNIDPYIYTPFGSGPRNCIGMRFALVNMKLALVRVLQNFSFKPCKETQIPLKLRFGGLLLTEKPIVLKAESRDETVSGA

On to `O=C(OC[C@H]1O[C@@H](OC(=O)c2cc(O)c(O)c(OC(=O)c3cc(O)c(O)c(O)c3)c2)[C@H](OC(=O)c2cc(O)c(O)c(OC(=O)c3cc(O)c(O)c(O)c3)c2)[C@@H](OC(=O)c2cc(O)c(O)c(OC(=O)c3cc(O)c(O)c(O)c3)c2)[C@@H]1OC(=O)c1cc(O)c(O)c(OC(=O)c2cc(O)c(O)c(O)c2)c1)c1cc(O)c(O)c(OC(=O)c2cc(O)c(O)c(O)c2)c1`, for which the AC50 in [1] is 7.63 µM (active); in [5], 9.48 µM (active); in [6], 10.2 µM (active); in [7], 15.2 µM (active); in test [8], 15.2 µM (active); in test [9] it was 10.4 µM (active). Besides, the AC50 is 5.26 µM (active) in [10]; 10.4 µM (active) in [11]; 11.3 µM (active) in test [12]; 8.99 µM (active) in test [16]; 4.94 µM (active) in test [17]; 7.91 µM (active) in test [18]. Also, the AC50 in test [19] is 12.4 µM (active). Also, the outcome in [2], in test [3], in test [4], in [13], in [14] and in [15] was inactive.
As to `Cc1ccc(N)cc1O`, the result in [1], in [2], in [3], in test [5], in [6] and in test [7] was inactive. In addition, the result in test [8], in [9], in test [11], in test [12], in test [13] and in test [14] was inactive. The result in test [15], in test [16], in test [17] and in test [19] was inactive. Further, the AC50 in test [4] was 26.8 µM (active); in test [10] it was 30.8 µM (active); in [18], 23.1 µM (active).
As for `O=C(O)c1cccc(Oc2ccccc2)c1`, the molecule was called inactive in [1], in [2], in test [3], in [5], in [8] and in [9]. Besides, the molecule was called inactive in test [10], in test [12], in [13], in test [14], in test [15] and in [16]. Besides, the result in test [17] and in test [19] was inactive. The AC50 in [4] is 30 µM (active); in test [6], 34.7 µM (active); in test [7] it was 31.2 µM (active); in test [11] it was 38.9 µM (active); in test [18], 50 µM (active).

Source of the values: PubChem BioAssay (EPA / NIEHS).
